As a reminder, the inhibition is the change of the read-out against control, counted positive when it falls.

The target in assay [1] is Tyrosine-protein kinase Fyn (Homo sapiens) (UniProt P06241). The settings on record: at 1 µM.
The target in assay [2] is Tyrosine-protein kinase HCK (Homo sapiens) (UniProt P08631). The settings on record: at 0.1 µM.
Assay [3] has the same target. The note with it: at 1 µM.
Assay [4] has as its target Insulin-like growth factor 1 receptor (Homo sapiens) (UniProt P08069). The settings on record: at 0.1 µM.
Assay [5] has the same target. The note with it: at 1 µM.
Assay [6] deals with Insulin receptor (Homo sapiens) (UniProt P06213). The settings on record: at 0.1 µM.
Assay [7] shares this target. The settings on record: at 1 µM.
Assay [8] concerns the target Insulin receptor-related protein (Homo sapiens) (UniProt P14616). The note with it: at 0.1 µM.
The target is the same in assay [9]. The settings on record: at 1 µM.
Assay [10] has as its target T1, Tyrosine-protein kinase ITK/TSK (Homo sapiens) (UniProt Q08881).
T1 sequence (whole entry): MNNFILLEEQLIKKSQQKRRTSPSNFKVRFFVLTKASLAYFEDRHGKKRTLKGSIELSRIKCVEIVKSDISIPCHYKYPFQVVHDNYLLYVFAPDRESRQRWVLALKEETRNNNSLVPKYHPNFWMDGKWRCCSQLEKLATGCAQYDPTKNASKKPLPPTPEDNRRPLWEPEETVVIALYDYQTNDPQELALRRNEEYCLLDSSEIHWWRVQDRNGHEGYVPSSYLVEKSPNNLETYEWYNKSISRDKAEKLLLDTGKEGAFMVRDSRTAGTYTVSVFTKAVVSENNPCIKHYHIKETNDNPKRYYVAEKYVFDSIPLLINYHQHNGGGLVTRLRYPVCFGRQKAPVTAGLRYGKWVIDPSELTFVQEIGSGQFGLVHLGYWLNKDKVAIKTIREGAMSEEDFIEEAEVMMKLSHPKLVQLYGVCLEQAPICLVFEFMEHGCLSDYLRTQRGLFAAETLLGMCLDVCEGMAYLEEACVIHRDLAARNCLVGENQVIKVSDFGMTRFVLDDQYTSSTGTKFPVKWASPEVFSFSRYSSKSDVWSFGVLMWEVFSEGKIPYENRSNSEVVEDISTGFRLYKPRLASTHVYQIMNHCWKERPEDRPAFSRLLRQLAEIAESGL
The note with it: at 0.1 µM.

In assay [11] the target is T1, Tyrosine-protein kinase ITK/TSK (Homo sapiens). The note with it: at 1 µM.
Assay [12] deals with Tyrosine-protein kinase JAK1 (Homo sapiens) (UniProt P23458). The settings on record: at 0.1 µM.
Assay [13] shares this target. The settings on record: at 1 µM.
Assay [14] has as its target Tyrosine-protein kinase JAK2 (Homo sapiens) (UniProt O60674). The settings on record: at 0.1 µM.
For assay [15] the target is unchanged. The settings on record: at 1 µM.
Assay [16] has as its target T2, Tyrosine-protein kinase JAK3 (Homo sapiens) (UniProt P52333).
T2 sequence (whole entry): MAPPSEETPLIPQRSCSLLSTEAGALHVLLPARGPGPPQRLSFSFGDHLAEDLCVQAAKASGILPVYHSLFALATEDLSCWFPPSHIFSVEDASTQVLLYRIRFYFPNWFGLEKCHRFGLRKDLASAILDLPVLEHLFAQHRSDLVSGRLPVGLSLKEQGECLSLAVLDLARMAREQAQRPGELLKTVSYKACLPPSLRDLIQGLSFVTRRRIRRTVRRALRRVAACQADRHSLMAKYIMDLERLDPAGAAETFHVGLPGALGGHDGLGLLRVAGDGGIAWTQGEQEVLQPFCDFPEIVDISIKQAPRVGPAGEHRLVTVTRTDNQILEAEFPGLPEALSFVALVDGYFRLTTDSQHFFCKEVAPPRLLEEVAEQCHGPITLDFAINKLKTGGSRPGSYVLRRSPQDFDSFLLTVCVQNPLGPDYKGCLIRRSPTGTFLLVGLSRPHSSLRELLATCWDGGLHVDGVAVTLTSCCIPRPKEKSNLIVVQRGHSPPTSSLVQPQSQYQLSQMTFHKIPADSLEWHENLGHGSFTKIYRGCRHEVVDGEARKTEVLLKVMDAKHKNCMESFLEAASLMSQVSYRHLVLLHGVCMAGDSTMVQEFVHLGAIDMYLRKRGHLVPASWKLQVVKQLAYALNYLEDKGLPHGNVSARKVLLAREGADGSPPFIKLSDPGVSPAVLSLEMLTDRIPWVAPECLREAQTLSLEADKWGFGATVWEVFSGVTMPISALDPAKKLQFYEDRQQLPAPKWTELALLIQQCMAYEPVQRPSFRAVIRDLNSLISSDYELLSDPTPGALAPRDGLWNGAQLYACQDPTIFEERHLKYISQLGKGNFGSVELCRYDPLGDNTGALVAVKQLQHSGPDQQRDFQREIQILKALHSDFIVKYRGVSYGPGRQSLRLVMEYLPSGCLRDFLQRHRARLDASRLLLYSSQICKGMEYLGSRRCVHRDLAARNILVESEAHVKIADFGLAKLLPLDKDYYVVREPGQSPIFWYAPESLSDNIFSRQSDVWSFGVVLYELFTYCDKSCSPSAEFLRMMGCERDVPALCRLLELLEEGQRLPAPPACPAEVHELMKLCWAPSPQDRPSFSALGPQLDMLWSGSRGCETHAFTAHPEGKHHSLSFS
The note with it: at 0.1 µM.

Assay [17] addresses T2, Tyrosine-protein kinase JAK3 (Homo sapiens). The note with it: at 1 µM.
Assay [18] has as its target Vascular endothelial growth factor receptor 2 (Homo sapiens) (UniProt P35968). The settings on record: at 0.1 µM.
Assay [19] has the same target. The settings on record: at 1 µM.
Assay [20] has as its target Mast/stem cell growth factor receptor Kit (Homo sapiens) (UniProt P10721). The note with it: at 0.1 µM.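 Note: values are mean inhibition of KIT, from the GSK PKIS dataset.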

Sequence of Tyrosine-protein kinase HCK (Homo sapiens) (P08631 2-526 limits assumed): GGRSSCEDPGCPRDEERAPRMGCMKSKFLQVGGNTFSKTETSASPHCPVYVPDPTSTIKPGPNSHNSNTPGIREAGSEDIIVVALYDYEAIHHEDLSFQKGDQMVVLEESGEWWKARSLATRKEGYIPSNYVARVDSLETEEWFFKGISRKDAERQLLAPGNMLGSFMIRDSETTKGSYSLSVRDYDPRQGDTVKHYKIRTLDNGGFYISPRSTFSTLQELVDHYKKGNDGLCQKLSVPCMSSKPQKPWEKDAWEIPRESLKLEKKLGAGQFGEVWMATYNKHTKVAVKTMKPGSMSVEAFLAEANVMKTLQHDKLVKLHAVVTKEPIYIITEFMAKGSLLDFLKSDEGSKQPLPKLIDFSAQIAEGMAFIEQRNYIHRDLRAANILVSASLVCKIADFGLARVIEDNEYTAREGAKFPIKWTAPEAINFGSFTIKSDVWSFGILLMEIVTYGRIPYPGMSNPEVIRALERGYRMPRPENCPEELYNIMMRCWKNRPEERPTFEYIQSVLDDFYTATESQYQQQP
Sequence of Tyrosine-protein kinase Fyn (Homo sapiens) (P06241 2-537 limits assumed): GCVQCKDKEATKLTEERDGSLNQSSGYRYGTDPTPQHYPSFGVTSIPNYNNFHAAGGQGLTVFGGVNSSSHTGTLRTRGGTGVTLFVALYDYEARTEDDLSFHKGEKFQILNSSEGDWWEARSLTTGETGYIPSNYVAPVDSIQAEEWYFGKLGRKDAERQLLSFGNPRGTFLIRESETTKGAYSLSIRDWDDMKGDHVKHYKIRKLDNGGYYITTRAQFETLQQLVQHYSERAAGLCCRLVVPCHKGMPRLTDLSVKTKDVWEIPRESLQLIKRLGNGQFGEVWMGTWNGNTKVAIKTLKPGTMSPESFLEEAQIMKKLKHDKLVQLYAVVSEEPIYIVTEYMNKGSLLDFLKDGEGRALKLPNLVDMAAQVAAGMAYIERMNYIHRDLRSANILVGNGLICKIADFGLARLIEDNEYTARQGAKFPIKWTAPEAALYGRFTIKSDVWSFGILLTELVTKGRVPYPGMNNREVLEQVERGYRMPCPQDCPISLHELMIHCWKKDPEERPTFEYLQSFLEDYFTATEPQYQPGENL
Sequence of Insulin receptor-related protein (Homo sapiens) (P14616 27-742 limits assumed): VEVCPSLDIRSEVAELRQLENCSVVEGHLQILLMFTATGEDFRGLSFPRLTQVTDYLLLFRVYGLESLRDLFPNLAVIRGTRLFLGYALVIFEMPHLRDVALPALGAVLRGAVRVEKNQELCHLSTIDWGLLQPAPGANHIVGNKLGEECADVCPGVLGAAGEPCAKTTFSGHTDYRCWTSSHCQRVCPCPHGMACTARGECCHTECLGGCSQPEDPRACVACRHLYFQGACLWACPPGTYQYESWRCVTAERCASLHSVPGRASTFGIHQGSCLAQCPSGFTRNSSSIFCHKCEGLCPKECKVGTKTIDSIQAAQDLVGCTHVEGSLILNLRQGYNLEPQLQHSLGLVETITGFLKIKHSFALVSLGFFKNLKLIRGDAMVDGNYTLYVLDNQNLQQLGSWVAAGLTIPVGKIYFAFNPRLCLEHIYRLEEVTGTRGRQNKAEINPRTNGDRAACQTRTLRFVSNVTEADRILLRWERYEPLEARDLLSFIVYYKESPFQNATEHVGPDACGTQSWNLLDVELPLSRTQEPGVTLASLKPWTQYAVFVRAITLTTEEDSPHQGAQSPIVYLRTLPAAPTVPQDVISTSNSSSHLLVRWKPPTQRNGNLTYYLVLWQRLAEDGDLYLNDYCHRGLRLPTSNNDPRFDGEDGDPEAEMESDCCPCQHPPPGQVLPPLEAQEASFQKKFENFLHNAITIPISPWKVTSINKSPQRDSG
Sequence of Insulin receptor-related protein (Homo sapiens) (P14616 747-1297 limits assumed): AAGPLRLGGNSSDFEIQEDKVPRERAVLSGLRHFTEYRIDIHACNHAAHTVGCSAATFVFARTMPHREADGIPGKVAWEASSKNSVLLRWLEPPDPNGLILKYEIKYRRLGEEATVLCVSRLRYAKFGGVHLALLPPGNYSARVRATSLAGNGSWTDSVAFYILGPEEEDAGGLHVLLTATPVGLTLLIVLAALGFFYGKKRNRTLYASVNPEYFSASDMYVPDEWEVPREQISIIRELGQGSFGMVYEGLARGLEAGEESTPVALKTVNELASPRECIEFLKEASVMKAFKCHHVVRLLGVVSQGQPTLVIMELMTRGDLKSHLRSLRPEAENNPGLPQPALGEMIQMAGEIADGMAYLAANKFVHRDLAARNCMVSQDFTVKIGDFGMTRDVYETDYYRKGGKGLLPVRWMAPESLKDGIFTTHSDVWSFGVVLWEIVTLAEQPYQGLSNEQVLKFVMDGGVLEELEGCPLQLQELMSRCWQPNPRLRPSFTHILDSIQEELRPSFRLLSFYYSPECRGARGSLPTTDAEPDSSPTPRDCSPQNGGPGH
Sequence of Mast/stem cell growth factor receptor Kit (Homo sapiens) (P10721 whole entry): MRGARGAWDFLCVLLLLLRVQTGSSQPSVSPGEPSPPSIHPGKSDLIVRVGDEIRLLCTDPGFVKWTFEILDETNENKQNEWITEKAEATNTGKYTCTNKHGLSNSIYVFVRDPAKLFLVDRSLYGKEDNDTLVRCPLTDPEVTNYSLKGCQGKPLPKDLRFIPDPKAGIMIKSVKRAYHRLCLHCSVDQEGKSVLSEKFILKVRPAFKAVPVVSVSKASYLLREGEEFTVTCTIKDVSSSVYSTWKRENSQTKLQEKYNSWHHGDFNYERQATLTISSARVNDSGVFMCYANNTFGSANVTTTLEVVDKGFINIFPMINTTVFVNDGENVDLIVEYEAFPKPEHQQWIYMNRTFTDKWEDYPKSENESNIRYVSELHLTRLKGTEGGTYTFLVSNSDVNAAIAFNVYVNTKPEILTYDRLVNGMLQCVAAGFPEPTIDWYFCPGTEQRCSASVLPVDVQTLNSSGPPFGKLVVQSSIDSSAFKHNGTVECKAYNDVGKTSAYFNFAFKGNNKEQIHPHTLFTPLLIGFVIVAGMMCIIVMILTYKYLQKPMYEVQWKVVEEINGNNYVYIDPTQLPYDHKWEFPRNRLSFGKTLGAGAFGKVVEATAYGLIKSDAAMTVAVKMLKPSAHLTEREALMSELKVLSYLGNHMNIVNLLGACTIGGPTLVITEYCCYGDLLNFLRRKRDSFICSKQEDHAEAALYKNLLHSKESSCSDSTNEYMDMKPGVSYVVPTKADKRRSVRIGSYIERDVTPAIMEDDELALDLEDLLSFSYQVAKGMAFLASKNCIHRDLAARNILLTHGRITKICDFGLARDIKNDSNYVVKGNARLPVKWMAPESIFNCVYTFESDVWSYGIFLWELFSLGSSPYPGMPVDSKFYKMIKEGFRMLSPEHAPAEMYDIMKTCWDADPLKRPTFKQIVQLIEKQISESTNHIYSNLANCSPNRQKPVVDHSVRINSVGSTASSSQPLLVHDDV
Sequence of Insulin-like growth factor 1 receptor (Homo sapiens) (P08069 31-736 limits assumed): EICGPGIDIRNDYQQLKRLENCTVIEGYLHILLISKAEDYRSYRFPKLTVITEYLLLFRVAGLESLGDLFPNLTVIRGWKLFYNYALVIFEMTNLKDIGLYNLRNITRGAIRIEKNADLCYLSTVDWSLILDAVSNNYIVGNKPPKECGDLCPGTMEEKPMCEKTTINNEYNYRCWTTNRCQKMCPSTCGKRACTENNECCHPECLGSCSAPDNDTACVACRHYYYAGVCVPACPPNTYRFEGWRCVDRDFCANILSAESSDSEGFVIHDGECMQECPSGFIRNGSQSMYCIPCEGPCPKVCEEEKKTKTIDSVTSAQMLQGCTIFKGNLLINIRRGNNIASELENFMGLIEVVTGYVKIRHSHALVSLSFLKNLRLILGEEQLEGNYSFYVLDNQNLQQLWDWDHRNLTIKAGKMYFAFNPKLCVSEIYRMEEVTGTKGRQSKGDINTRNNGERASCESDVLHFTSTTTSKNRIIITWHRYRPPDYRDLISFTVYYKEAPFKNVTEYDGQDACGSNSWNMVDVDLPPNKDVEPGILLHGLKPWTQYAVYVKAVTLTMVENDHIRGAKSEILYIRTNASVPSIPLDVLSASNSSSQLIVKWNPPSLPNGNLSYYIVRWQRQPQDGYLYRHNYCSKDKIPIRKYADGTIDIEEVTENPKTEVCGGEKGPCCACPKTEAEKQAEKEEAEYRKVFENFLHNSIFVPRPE
Sequence of Insulin-like growth factor 1 receptor (Homo sapiens) (P08069 741-1367 limits assumed): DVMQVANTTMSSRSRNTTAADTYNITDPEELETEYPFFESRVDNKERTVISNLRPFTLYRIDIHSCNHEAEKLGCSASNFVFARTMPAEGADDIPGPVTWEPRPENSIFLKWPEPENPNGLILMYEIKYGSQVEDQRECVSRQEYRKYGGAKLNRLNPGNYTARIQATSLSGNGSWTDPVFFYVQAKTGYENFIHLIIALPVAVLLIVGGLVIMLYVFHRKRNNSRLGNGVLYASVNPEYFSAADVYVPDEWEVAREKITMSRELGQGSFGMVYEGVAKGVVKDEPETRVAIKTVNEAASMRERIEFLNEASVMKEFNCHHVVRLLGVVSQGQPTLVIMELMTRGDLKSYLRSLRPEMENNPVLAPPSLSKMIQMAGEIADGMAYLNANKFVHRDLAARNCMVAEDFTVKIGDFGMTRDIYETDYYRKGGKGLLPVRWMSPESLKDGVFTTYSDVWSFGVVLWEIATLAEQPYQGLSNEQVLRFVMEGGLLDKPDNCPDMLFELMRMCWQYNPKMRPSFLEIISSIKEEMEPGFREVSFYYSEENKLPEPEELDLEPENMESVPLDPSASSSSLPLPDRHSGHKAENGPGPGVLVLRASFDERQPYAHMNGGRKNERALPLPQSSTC

On to `Fc1ccc(-c2cc(-c3c[nH]nc3-c3ccccn3)ccn2)cc1`, for which the inhibition in assay [1] stood at 5%; in assay [2], 5.58%; in assay [3] it was 6.04%; in [4] it was 0.26%; in [5], 1.04%; in assay [6], 6.47%. Further, the inhibition was 5.34% in [7]; 2.45% in [8]; 2.16% in assay [9]; 0.99% in assay [10]; 0.13% in [11]; 4.79% in assay [12]. For the same molecule, the inhibition in assay [13] was 14.2%; in [14], 1%; in [15], 0.86%; in assay [16], -0.89%; in assay [17], -3.5%; in assay [18], 7.31%. The inhibition in assay [19] amounted to 22.2%; in assay [20] it was 5.29%.

Take `CN1CCC(n2cnc(-c3ccc(F)cc3)c2-c2ccnc(N)n2)CC1`: the inhibition in [1] was 7.42%; in [2] it was 3.15%; in [3], 7.9%; in [4] it was 0.43%; in assay [5], 3.19%; in assay [6], 2.01%. Besides, the inhibition in assay [7] came out at 5.41%; in assay [8], 0.89%; in assay [9], 1.43%; in assay [10], 1.04%; in [11], 6.65%; in assay [12], 1.99%. Moreover, the inhibition in assay [13] was 8.12%; in assay [14], 0.06%; in assay [15], 0.49%; in assay [16] it was -0.36%; in assay [17], -2.05%; in assay [18], 3.28%. Moreover, the values for the inhibition in assay [19] and in assay [20] were 10.8% and 1.87%, respectively.

As for `COc1cccc(-c2c[nH]c3c(N/N=C/c4ccncc4)ncnc23)c1`, the inhibition worked out at 58.7% in assay [1]; 12.8% in [2]; 51.8% in [3]; 0.05% in assay [4]; 2.22% in [5]; 1.17% in assay [6]. Also, the inhibition in [7] came out at 3.79%; in [8] it was 3.25%; in assay [9] it was 2.79%; in [10] it was 1.15%; in [11] it was 3.59%; in assay [12] it was 4.4%. Moreover, the inhibition in assay [13] turned out to be 15.3%; in assay [14], 1.76%; in assay [15], 15.1%; in assay [16] it was 0.32%; in assay [17] it was 24.9%; in assay [18], 17.6%. For the same molecule, the inhibition amounted to 61% in [19] and 45.5% in assay [20].

As to `COc1cccc(-n2ncc3c(N/N=C/c4ccc(F)cc4)ncnc32)c1`, the inhibition is 31.1% in assay [1]; 6.41% in [2]; 17.5% in assay [3]; 2.52% in assay [4]; 3.62% in assay [5]; -0.02% in assay [6]. Besides, the inhibition in assay [7] worked out at 2.69%; in [8], 2.92%; in assay [9], 2.32%; in assay [10], 1.34%; in assay [11] it was 2.7%; in assay [12] it was 4.84%. Also, the inhibition in [13] was 6.9%; in assay [14] it was 1.38%; in [15] it was 4.42%; in assay [16] it was -1.52%; in [17], 1.02%; in assay [18], 8.15%. For the same molecule, the inhibition is 20.6% in [19] and 5.42% in [20].

With `CCn1c(-c2nonc2N)nc2ccccc21`, the inhibition came to 0.78% in assay [1]; 5.97% in assay [2]; 8.93% in [3]; 4.98% in [4]; 6.36% in assay [5]; 2.87% in [6]. Besides, the inhibition was 1.78% in assay [7]; 3.31% in [8]; 2.08% in assay [9]; 1.11% in assay [10]; 0.89% in assay [11]; 5.98% in assay [12]. For the same molecule, the inhibition in assay [13] was -0.06%; in assay [14], 1.96%; in assay [15], 1.39%; in [16], -0.66%; in [17] it was 1.16%; in assay [18] it was 3.69%. Further, the inhibition in [19] is 4.29%; in assay [20], 3.84%.

For the molecule `CCOc1ccc2c(-c3ccnc(Nc4cccc(C(F)(F)F)c4)n3)cnn2n1`, the inhibition in assay [1] is 4.94%; in assay [2], 4.28%; in [3] it was 6.8%; in assay [4], -0.5%; in [5], 1.57%; in assay [6] it was 0.36%. Also, the inhibition in assay [7] stood at 1.46%; in assay [8], 0.63%; in [9] it was 1%; in assay [10] it was 0.45%; in [11], 4.47%; in assay [12], 1.9%. The inhibition was 5.28% in [13]; 0.91% in assay [14]; 0.53% in assay [15]; -1.95% in assay [16]; -0.21% in assay [17]; 4.26% in assay [18]. Moreover, the inhibition turned out to be 7.57% in [19] and 3.18% in assay [20].

Take `Cc1cccc(Nc2ncc(-c3ccccc3)o2)c1`: the inhibition in [1] worked out at 8.62%; in [2], 4.6%; in [3] it was 10.2%; in [4], 4.44%; in assay [5], 1.6%; in assay [6] it was 3.27%. Further, the inhibition in [7] turned out to be 2.89%; in [8], 2.57%; in assay [9], 1.2%; in [10] it was 2.38%; in assay [11] it was 3.08%; in assay [12], 2.19%. The inhibition in [13] was 0.42%; in assay [14], 2%; in assay [15], 2.63%; in assay [16] it was -0.81%; in assay [17] it was -0.44%; in [18] it was 4.96%. Moreover, the inhibition in assay [19] came to 21.3%; in assay [20], 38.5%.

In the case of `CC(=O)NCc1cccc(C#Cc2cncnc2Nc2ccc(OCc3cccc(F)c3)c(Cl)c2)c1`, the inhibition was found to be 3.27% in assay [1]; 2.8% in [2]; 2.97% in assay [3]; 0.82% in assay [4]; 1.07% in assay [5]; 2.9% in [6]. Besides, the inhibition in [7] is 0.68%; in [8] it was -0.93%; in [9] it was -0.28%; in assay [10], 0.36%; in assay [11] it was 0.81%; in assay [12] it was 0.65%. Moreover, the inhibition in assay [13] is 4.76%; in [14], -0.2%; in assay [15] it was -3%; in [16], -0.21%; in assay [17] it was 4.46%; in [18], 0.67%. Moreover, the inhibition is 8.91% in [19] and -1.01% in [20].

For `NC(=O)c1sc(-n2cnc3ccc(C(F)(F)F)cc32)cc1OCc1ccccc1Br`, the inhibition in assay [1] turned out to be 4.41%; in assay [2], 5.59%; in [3], 5.95%; in [4], 3.3%; in [5], 1.19%; in [6], 4.46%. Moreover, the inhibition in assay [7] was 5.5%; in [8], 1.61%; in [9], 0.64%; in [10], 1.03%; in assay [11], -0.19%; in assay [12] it was 3.49%. Besides, the inhibition in [13] is 10.6%; in assay [14], 1.84%; in assay [15] it was 3.26%; in [16], -1.41%; in assay [17] it was 0.92%; in assay [18], 6.34%. The inhibition came to 7.31% in assay [19] and 5.23% in assay [20].

As to `Clc1ccc(-c2nn3ncccc3c2-c2ccnc(Nc3ccccc3)n2)cc1`, the inhibition in assay [1] is 43.5%; in assay [2], 7.64%; in assay [3], 34.1%; in assay [4] it was 3.71%; in [5], 5.4%; in assay [6], 2.64%. Moreover, the inhibition was 4.44% in [7]; 0.65% in assay [8]; 0.7% in assay [9]; 1.38% in assay [10]; 2.29% in assay [11]; -4.43% in [12]. Also, the inhibition was -2.06% in assay [13]; 1.44% in assay [14]; 0.88% in assay [15]; 0.42% in assay [16]; 2.99% in assay [17]; 11.2% in [18]. In addition, the figures for the inhibition in [19] and in [20] were 42.1% and 11.7%, respectively.

(Values after ChEMBL document CHEMBL1961873, “Compounds: GSK PKIS; Assays: Nanosyn kinase panel” (2012).)
